From PubChem BioAssay
Only some compounds are listed: those with a hit (about 4.3% of all), similar ones and a draw of the others.
SW480 rerep – induces DNA re-replication in SW480 colon adenocarcinoma cells. SW480 DNA re-replication, Hoechst DNA content imaging, 48 h. Potency, µM (titrated, usually from 46.1 µM), for inactives: top-dose re-replication activation, hits mostly activators. 340,000 compounds, 1.8% hits. AID 624297; also: potency is read from the fitted curve at half-maximal effect; % of control where 0% means no effect; nearly all actives have a fitted effect of over 55% in size
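Per well, 250 cells were exposed to pinned compound for 48 hr. Nuclear DNA was visualised with Hoechst (40 min, 37 C) and total object intensity recorded by fluorescence scanning.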
MCF10A rerep – inducers of DNA re-replication in MCF 10A breast cells. 350,000 compounds, 2.9% hits. Potency, µM (titrated, usually from 46.1 µM), inactives show at the top dose activity, positive = re-replication, actives largely listed as activators. MCF 10A DNA re-replication, Hoechst nuclear intensity, 48 h; also: potency is read from the fitted curve at half-maximal effect; % of control where 0% means no effect; nearly all actives have a fitted effect of over 50% in size
Giardia kill – Giardia lamblia killing | Giardia lamblia trophozoite viability | activity change, % at 7.66 µM, hits read low | 340,000 compounds, 0.15% hits | AID 540267; in the data active = activity change below about -80%; inconclusive = between about -30% and that limit;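 also: parasites exposed to compound for two days anaerobically before the ATP read; % is scaled to controls: 0 for no effect and ±100 for the full control effect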
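Compounds were tested on trophozoites seeded at 100 cells/well and held 48 hrs at 37 deg C anaerobically. An ATP-based luminescent kit measured the remaining live cells.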
uPA surface inh – inhibitors of cell surface uPA generation; cell surface uPA generation assay, qHTS; Potency, µM (doses to about 38.3 µM), without a hit: at the top dose activity change, negative = inhibition, hits mostly inhibitors; 330,000 compounds, 0.31% hits; active = well fitted inhibition curve with a large enough effect; inconclusive = small, poorly fitted or top-dose-only effect; inactive = no such curve, though single readings can be large or run the other way; tested in mouse RAW 264.7 cells; also: potency is read from the fitted curve at half-maximal effect; % is scaled to controls: 0 for no effect and ±100 for the full control effect; nearly all actives have a fitted effect of over 55% in size
* = called active by the depositor; u = inconclusive; x = not tested or not shown. Unless noted, calls follow the shape of the dose curve; as a rule, active = well fitted activation curve with a large enough effect; inconclusive = small, poorly fitted or top-dose-only effect; inactive = no such curve, though single readings can be large or run the other way.

SMILES	SW480 rerep	MCF10A rerep	Giardia kill	uPA surface inh
CCn1ccnc1CN(C)Cc1cn(-c2ccc(C)cc2)nc1-c1cccc(C)c1	u	u	3	-2%
CC(=O)c1sc(NC(=O)c2ccc3c(c2)OCO3)nc1C	-3%	9%	2	-8%
COc1ccccc1CNC(=O)c1ccc(-c2ccccc2C(F)(F)F)o1	1%	15µM*	22	-9%
C/C(=N\Nc1ccc([N+](=O)[O-])cc1)c1cc2ccccc2o1	24%	2.9µM*	22	3%
Cc1ccccc1-n1c(SC(C)C(=O)NCC2CCCO2)nnc1-c1ccncc1 (stereo unspecified)	-104%	3%	6	4%
Cc1cc(N/N=C/c2ccccc2[N+](=O)[O-])nc(-n2nc(C)cc2C)n1	23%	7%	-8	-2%
Cc1cc(Nc2cccc(Cl)c2)nc(-c2ccccc2O)n1	29µM*	u	-1	0%
N#C/C(=C(/O)c1ccc(C(=O)c2ccccc2)cc1)c1nc2ccccc2[nH]1	23µM*	22%	-10	1%
Cc1c(CN(C)Cc2cn(C)nc2-c2ccccc2F)[nH]c2ccccc12	u	18µM*	4	2%
CCn1nnc2c(N3CCCC3)ncnc21	x	x	-16	x
COC(=O)Nc1ccc(S(=O)(=O)N2CCCc3cccc(O)c32)cc1	26µM*	13µM*	-2	u
Cc1ccc(NC(=O)CSc2nc3ccccc3c(=O)n2CCCN2CCCCC2)cc1Cl	-3%	23µM*	-5	1%
CC1Cc2ccccc2N1C(=O)CO/N=C/c1ccccc1OC(F)F (stereo unspecified)	16µM*	3%	-15	2%
Cc1ccc(NC(=O)c2ccc(Cl)c(S(=O)(=O)N3CCc4ccccc43)c2)nc1	-7%	4%	-27	-3%
c1ccc2c(c1)NCC1CCCN21 (stereo unspecified)	u	u	-29	7%
CCN1CCN(CCNC(=O)c2ccc(/C=C3/Sc4ccccc4N(Cc4ccccc4C)C3=O)cc2)CC1	7.3µM*	18µM*	32	-12%
CCCCCOC(=O)c1[nH]c2c(c1C)C(=O)C(C(=O)OC)C(C)C2 (stereo unspecified)	u	21µM*	10	-5%
Cc1ccc(Cn2c(=N)n(CC(O)COc3ccccc3)c3ccccc32)cc1 (stereo unspecified)	u	12%	-19	-7%
O=[N+]([O-])c1ccccc1C=NNc1ccccc1	6%	10%	-18	8%
COc1cc(CNc2ccc(O)cc2)cc(Br)c1OCc1ccccc1	u	23µM*	-13	u
Oc1nc(Nc2ccc(F)cc2)sc1/C=C1\C=Nc2ccccc21	u	21µM*	2	-1%
CCCn1c(=O)c(C(=O)Nc2cccc(C)n2)c(O)c2ccccc21	-1%	13%	7	6%
COc1ccc(C2/C=C\CN(C(=O)C3CCCCC3)C(Cc3ccccc3)C(=O)N2Cc2ccc(F)cc2)cc1 (stereo unspecified)	x	x	-5	x
O=P1(NC2CCCCC2)OCC2(CO1)COP(=O)(NC1CCCCC1)OC2 (stereo unspecified)	-1%	-40%	5	-4%
S=C(NCCN1CCCCC1)Nc1ccccc1	-7%	5%	1	-7%
SMILES	SW480 rerep	MCF10A rerep	Giardia kill	uPA surface inh
Cc1onc(-c2ccccc2)c1C(=O)N/N=C/C(Br)=C/c1ccccc1	0.23µM*	u	-5	-6%
c1ccc(-c2nc(NCc3ccco3)c3ccccc3n2)nc1	5.8µM*	u	-7	-10%
COc1ccc(-c2cc(C3CCN(c4cc(Cl)nc(N)n4)CC3)[nH]n2)cc1	19%	u	12	x
Oc1ccc(C(=S)N2CCN(c3cccc(Cl)c3)CC2)cc1	u	u	17	x
COC(=O)c1sc(N2C(=O)C(O)=C(C(=O)c3ccc(C)o3)C2c2cccs2)nc1C (stereo unspecified)	u	18µM*	-10	3%
COc1cc2c(C#CCO)c(-c3ccc(C#N)cc3)oc(=O)c2cc1OC	-2%	-12%	5	-10%
CC(=NNC(=O)c1ccncc1)c1ccc(O)cc1O	u	u	12	-16%
O=C(Cn1ncc(Cl)c(Cl)c1=O)NC1CCCCC1	1.3µM*	1.3µM*	7	10µM*
O=C(NCCCc1nc2ccccc2n1CCCCOc1ccccc1)C1CCCCC1	x	x	-4	x
Cc1c(NC(=O)c2cccc(NC(=O)COc3cccc(Br)c3)c2)c(=O)n(-c2ccccc2)n1C	-6%	-4%	25	-10%
CCCS(=O)(=O)c1ncc(Cl)c(C(=O)N(Cc2ccccc2)Cc2ccco2)n1	x	x	11	x
COc1ccc2c(C#CCCO)c(-c3ccc(S(C)(=O)=O)cc3)sc2c1	u	21µM*	1	-13%
Cc1oc(-c2cccc(Cl)c2)nc1CN(C)C1CCOC1 (stereo unspecified)	3%	0%	17	2%
OCc1ccnc2c(O)cccc12	1.2µM*	5.2µM*	1	-1%
COc1ccc(S(=O)(=O)Nc2ccc3c(c2)C(=O)N([C@H](C)CO)C[C@H](C)[C@@H](CN(C)C(=O)Nc2c(C)noc2C)O3)cc1	-4%	6%	-20	-9%
CC1(C)Cc2c(ccc3ccccc23)C2=C(C(=O)N3CCCC3)C(=O)C(=O)N21	4%	21µM*	-17	4%
COc1ccc(NC(=O)C(CC(=O)O)Cc2ccc(Cl)cc2)cc1 (stereo unspecified)	-1%	0%	21	-4%
N#C/C(=C\c1ccc(Sc2ccc(Cl)cc2)o1)c1nc2ccccc2[nH]1	u	15µM*	3	-7%
Cc1cc(=O)[nH]c(N/N=C/c2cccc(Br)c2)n1	-11%	2%	-14	-8%
O=C(CCC1CCCCC1)Nc1cc(Cl)ccc1N1CCOCC1	u	u	-2	10%
CCN1C(=O)c2cccc3c(S(=O)(=O)NCc4ccco4)ccc1c23	u	12µM*	-9	x
O=C(O)C(Cc1cc(I)c(O)c(I)c1)c1ccccc1 (stereo unspecified)	8%	u	x	x
O=C(Nc1cccc(Cl)c1)C1=Cc2cc(Cl)ccc2OC1	8%	13µM*	-1	1%
CC[C@@]1(C(=O)OC)N[C@H](CN(C)C(=O)COC)[C@@H]2C(=O)N(C)C(=O)[C@@H]21	-13%	26%	-13	11%
COc1ccc(-c2cc(-c3ccccc3)c(C#N)c(SCC(=O)Nc3ncc(C)s3)n2)cc1	u	23µM*	-19	10%
CCN1CCN(S(=O)(=O)c2ccc3c4c(cccc24)C(=O)N3CC)CC1	29%	u	-7	-15%
COc1cccc(C2=NOC(C(=O)NCc3ccc(F)cc3)C2)c1 (stereo unspecified)	-8%	0.73µM*	-4	-3%
O=C(CSc1nncn1-c1cccnc1)N(c1ccccc1)c1ccccc1	-1%	19%	-2	4%
O=C(CCN1C(=O)c2ccccc2C1=O)N1CCN(c2ccccc2)CC1	-13%	-2%	3	x
